PubChem BioAssay (EPA / NIEHS)
Results filed as inconclusive are left out. Calls of active or inactive are those of the source. How the source made its calls, unless noted: active means hit-call score of the fitted dose curve at least 0.9, where 1 is the maximum; inconclusive means response in the unintended direction; inactive means score below 0.9.

How the values were obtained:
[1] = system: guinea pig Dopamine Transporter (DAT), gene 100714898; assay: NVS_TR_gDAT: NovaScreen (NVS) Transporter Assay for guinea pig Dopamine Transporter (DAT) (AID 2283369);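 further: active compounds lower bound radioligand signal relative to DMSO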
Summary of the method: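 Scintillation counts of filter-retained radioligand report binding to guinea pig striatal membranes after 2 h. Activity scored as signal loss relative to DMSO, first at 25 uM in duplicate, then in concentration series to 50 uM.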

[2] = CCTE_Shafer_MEA_dev_correlation_coefficient_mean: CCTE's Neural Network Formation Assay for Mean Correlation Coefficient, Shafer Lab (AID 2284093; active means hit-call score of the fitted dose curve at least 0.9, where 1 is the maximum; inactive means score below 0.9)
Summary of the method: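 Rat cortical cultures, 1.5 x 10^5 cells/well, dosed from day 0 for 12 days. Spontaneous spikes recorded DIV 5/7/9/12; electrode-pair correlation coefficients averaged, AUC taken. Fit in loss direction vs DMSO.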

[3] = TAMU_PeakParms_SingleDonor1434_Chronotropy: Texas A&M University (TAMU) 1.5-hr Human Induced Pluripotent Stem Cell (iPSC)-derived Cardiomyocytes Calcium (Ca+2) Flux Assay for Cardiotoxicity: Chronotropy (changes in peak frequency) (AID 2284217; active means hit-call score of the fitted dose curve at least 0.9, where 1 is the maximum; inactive means score below 0.9); settings: actives raise or lower the signal
Summary of the method: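 iPSC-CMs, donor 1434; 4 conc (0.2–100 uM), 0.5% v/v DMSO, 90 min, 37C/5% CO2; Ca2+ flux fluorescence → peak.freq.avg; peak.freq.avg = 0 dropped; bidirectional fit vs DMSO; EC05 POD.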

[4] = biological target: human Norepinephrine Transporter (NET), SLC6A2 (gene 6530) (UniProt P23975); assay: NVS_TR_hNET: NovaScreen (NVS) Transporter Assay for human Norepinephrine Transporter (NET) (AID 2283377);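 further: cell-free membrane protein extracted from CHO cells expressing human NET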;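 on AC50: displacement of radioligand from human NET seen as loss of scintillation signal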
Chain of human Norepinephrine Transporter (NET), SLC6A2 (gene 6530) (P23975 whole entry, looked up): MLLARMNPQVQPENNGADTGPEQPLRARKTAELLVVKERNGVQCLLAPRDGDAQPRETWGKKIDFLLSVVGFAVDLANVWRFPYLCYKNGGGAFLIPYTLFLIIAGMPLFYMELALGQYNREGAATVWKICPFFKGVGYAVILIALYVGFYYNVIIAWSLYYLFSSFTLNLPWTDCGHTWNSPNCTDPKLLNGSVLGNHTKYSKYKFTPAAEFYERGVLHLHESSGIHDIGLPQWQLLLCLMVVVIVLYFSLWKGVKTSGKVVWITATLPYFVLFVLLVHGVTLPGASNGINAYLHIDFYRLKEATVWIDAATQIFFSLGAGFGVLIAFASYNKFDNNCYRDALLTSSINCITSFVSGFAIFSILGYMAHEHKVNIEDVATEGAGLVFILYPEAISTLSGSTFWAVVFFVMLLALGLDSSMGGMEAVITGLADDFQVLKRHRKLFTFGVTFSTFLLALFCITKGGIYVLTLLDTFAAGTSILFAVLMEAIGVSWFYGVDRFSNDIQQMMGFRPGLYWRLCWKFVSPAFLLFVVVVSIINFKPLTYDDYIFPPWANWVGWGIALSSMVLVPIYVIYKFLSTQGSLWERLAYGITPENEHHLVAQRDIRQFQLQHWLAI
Summary of the method: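 Scintillation counts of filter-retained radioligand served as the readout, taken 1 h post-dosing in a cell-free CHO-derived system. Test chemicals ran first at 25 uM in duplicate; confirmed hits were retested across concentrations.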

[5] = CCTE_Deisenroth_5AR_NBTE_acceptor: CCTE's 5alpha-reductase NanoBRET Target Engagement Assay - Autofluorescence Screen, Deisenroth Lab (AID 2284321; active means hit-call score of the fitted dose curve at least 0.9, where 1 is the maximum; inactive means score below 0.9;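 further: compound fluorescence in the acceptor channel under 460 nm excitation flags autofluorescence artifacts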); settings: actives raise or lower the signal
Summary of the method: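 Acceptor fluorescence intensity was read as an artifact-detection endpoint. Test chemicals at an assumed nominal 100 uM were excited at 460 nm across three independent runs. Activity was fitted bidirectionally against DMSO.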

[6] = CCTE_Simmons_CellTiterGLO_HEK293T: Viability Assessment in CCTE's Assays for Thyroperoxidase (TPO) Inhibition, Simmons Lab (AID 2283665)
Summary of the method: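 HEK293T, 10 000 cells/well, DMEM + 1% FBS; 8-pt titration 5 nM–87.5 uM [final], 0.5% DMSO; 24 hr, 37C, 5% CO2; CellTiter-Glo luminescence; n=3 biological replicates.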

[7] = biological target: Androgen Receptor/SRC-1 Co-activator, AR (gene 367) (UniProt P10275); assay: OT_AR_ARSRC1_0960: Odyssey Thera (OT) 16-hour HEK293T Protein-Complementation Assay for Androgen Receptor/SRC-1 Co-activator (AID 2283353);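 further: actives raise the signal above DMSO so potency reflects increased AR and SRC-1 complex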
Chain of Androgen Receptor/SRC-1 Co-activator, AR (gene 367) (P10275 whole entry, looked up, the tested form may be a part): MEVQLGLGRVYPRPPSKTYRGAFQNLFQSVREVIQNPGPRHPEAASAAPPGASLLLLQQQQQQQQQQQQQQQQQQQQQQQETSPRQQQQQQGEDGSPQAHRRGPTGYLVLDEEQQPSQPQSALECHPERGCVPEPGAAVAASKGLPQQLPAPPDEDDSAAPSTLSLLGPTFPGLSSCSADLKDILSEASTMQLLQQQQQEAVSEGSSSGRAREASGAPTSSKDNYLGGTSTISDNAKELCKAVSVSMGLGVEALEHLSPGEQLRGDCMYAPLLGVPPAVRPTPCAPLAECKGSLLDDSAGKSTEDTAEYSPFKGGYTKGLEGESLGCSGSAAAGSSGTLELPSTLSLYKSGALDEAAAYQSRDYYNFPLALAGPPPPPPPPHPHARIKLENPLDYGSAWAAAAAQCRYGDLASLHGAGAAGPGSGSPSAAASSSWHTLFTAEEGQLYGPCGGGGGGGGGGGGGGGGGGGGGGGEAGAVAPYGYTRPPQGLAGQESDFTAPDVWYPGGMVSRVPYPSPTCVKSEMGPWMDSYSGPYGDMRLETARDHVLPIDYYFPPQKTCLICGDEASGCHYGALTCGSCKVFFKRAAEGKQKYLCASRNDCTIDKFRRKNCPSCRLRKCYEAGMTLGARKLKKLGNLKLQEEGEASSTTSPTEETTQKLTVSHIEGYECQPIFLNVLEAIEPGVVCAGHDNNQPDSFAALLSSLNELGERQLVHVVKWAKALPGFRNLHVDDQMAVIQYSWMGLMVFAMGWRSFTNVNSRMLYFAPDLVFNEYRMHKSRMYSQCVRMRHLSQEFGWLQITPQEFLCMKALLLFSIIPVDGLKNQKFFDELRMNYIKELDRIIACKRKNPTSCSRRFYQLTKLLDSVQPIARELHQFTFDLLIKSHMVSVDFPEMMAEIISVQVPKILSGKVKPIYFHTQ
Summary of the method: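 Split-Venus PCA, AR/SRC-1 fusions, stable HEK293T; 16 h compound exposure; imaged at 488 and 635 nm; N/C ratio (488 nm channel), min 400 cells/image; positive-direction fit, DMSO baseline.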

[8] = biological target: Androgen Receptor/SRC-1 Co-activator, AR (gene 367) (UniProt P10275); assay: OT_AR_ARSRC1_0480: Odyssey Thera (OT) 8-hour HEK293T Protein-Complementation Assay for Androgen Receptor/SRC-1 Co-activator (AID 2283354);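 further: hits raise the complementation signal above DMSO so AC50 marks enhancers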
Summary of the method: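 Measures AR/SRC-1 binding by Venus YFP fragment complementation in HEK293T stable lines at 8 h post-dose. Imaging quantifies the 488nm nucleus/cytoplasm ratio in ≥400 cells; DMSO defines baseline.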

[9] = biological target: human Peroxisome Proliferator-activated Receptor alpha (PPARa), PPARA (gene 5465) (UniProt Q07869); assay: NVS_NR_hPPARa: NovaScreen (NVS) Nuclear Receptor Binding Assay for human Peroxisome Proliferator-activated Receptor alpha (PPARa) (AID 2283359);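 further: activity means loss of TR-FRET signal versus DMSO baseline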
Chain of human Peroxisome Proliferator-activated Receptor alpha (PPARa), PPARA (gene 5465) (Q07869 whole entry, looked up): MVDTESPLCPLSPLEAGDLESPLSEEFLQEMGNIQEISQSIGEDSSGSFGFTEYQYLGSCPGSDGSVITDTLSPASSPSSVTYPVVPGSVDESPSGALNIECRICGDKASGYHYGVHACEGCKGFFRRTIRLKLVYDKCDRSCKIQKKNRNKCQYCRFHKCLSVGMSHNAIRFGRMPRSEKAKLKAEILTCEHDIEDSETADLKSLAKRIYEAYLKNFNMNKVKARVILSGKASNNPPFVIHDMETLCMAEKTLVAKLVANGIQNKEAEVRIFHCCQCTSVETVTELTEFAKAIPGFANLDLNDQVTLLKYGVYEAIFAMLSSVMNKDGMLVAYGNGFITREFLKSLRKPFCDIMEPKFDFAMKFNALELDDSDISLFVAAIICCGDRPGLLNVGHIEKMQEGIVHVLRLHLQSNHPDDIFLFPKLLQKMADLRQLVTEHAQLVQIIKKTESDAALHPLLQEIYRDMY
Summary of the method: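 Chemicals were first screened in duplicate at 25 uM, and active ones were retested across concentration series. Binding was monitored by TR-FRET one hour after dosing, with decreased signal against DMSO counted as activity.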

[10] = biological target: Ratio of Nucleoli Translocation and Cytoplasm, AR (gene 367) (UniProt P10275); assay: UPITT_HCI_U2OS_AR_TIF2_Nucleoli_Cytoplasm_Ratio_Antagonist: University of Pittsburgh U2OS Androgen Receptor-Transcriptional Intermediary Factor 2 (AR-TIF2) Antagonism High Content Imaging Assay for Ratio of Nucleoli Translocation and Cytoplasm (AID 2283999);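 further: antagonists lower the DHT-driven ratio of nucleolar to cytoplasmic red signal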
Chain of Ratio of Nucleoli Translocation and Cytoplasm, AR (gene 367) (P10275 whole entry, looked up, the tested form may be a part): as the sequence (P10275 whole entry, looked up, the tested form may be a part) above
Summary of the method: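 Human osteosarcoma U2OS line, AR fused to RFP, coactivator TIF2 fused to GFP. Cpds 20 uM final, 0.2% DMSO (screen); 0.195–50 uM final, 0.5% DMSO (CRC). Endpoint: nucleoli/cytoplasm red signal ratio, DHT as baseline, loss-of-signal antagonist mode.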

[11] = biological target: human Caspase 5 (CASP5), CASP5 (gene 838) (UniProt P51878); assay: NVS_ENZ_hCASP5: NovaScreen (NVS) Enzymatic Assay for human Caspase 5 (CASP5) (AID 2283137)
Chain of human Caspase 5 (CASP5), CASP5 (gene 838) (P51878 whole entry, looked up): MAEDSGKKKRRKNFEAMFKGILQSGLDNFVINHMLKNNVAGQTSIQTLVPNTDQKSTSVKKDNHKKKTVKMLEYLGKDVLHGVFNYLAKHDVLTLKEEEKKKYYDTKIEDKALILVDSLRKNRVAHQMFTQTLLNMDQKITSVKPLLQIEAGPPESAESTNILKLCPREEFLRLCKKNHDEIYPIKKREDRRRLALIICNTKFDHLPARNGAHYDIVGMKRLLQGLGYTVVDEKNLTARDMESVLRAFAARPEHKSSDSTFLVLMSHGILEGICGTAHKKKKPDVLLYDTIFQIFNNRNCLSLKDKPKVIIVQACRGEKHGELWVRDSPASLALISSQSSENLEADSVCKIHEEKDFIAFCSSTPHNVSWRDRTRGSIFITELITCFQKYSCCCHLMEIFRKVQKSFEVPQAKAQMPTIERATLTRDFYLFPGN
Summary of the method: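 E. coli-derived enzyme, cell-free, 2 h incubation, fluorescence intensity. 25 uM duplicate single-point; hits → concentration series to 50 uM. DMSO baseline, positive/negative controls on every plate.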

[12] = CPHEA_Stoker_NIS_Cytotoxicity: Cytotoxicity Assessment for CPHEA's Radioactive Iodide Uptake (RAIU) Assay for Sodium/Iodide Symporter (NIS) Inhibition, Stoker and Laws Labs (AID 2283897)
Summary of the method: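 hNIS-HEK293T-EPA human kidney cells were exposed for 2 hours at room temperature to test chemicals (0.001–100uM, 0.5% final DMSO) in HEPES-buffered HBSS, pH 7.4. Viability was read as ATP content by luciferase bioluminescence, loss of signal versus DMSO.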

[13] = biological target: human Matrix Metalloproteinase-9 (MMP9), MMP9 (gene 4318) (UniProt P14780); assay: NVS_ENZ_hMMP9: NovaScreen (NVS) Enzymatic Assay for human Matrix Metalloproteinase-9 (MMP9) (AID 2283190);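 further: cell-free recombinant MMP9 protease activity read by fluorescent substrate signal; active means inhibition seen as loss of fluorescence signal versus DMSO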
Chain of human Matrix Metalloproteinase-9 (MMP9), MMP9 (gene 4318) (P14780 whole entry, looked up): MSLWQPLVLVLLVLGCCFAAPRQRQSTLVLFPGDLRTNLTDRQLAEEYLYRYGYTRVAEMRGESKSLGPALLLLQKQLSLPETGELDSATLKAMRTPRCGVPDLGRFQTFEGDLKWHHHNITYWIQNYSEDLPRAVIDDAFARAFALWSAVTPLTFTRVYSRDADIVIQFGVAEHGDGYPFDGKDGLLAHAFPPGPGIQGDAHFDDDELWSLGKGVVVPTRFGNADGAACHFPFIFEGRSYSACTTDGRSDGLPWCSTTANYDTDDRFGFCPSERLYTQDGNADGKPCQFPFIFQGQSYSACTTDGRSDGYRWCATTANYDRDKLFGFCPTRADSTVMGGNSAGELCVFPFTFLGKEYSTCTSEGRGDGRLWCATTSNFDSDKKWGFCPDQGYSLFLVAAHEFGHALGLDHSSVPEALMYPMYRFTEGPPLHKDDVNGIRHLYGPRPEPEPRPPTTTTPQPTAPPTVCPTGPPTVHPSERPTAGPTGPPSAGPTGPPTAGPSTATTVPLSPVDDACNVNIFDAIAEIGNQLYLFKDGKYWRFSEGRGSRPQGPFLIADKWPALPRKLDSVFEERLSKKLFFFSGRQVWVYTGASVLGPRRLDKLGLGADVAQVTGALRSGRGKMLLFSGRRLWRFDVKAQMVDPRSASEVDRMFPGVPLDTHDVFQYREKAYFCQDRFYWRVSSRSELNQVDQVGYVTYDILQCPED
Summary of the method: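 Extracted enzyme, fluorescent substrate, 1 h post-dose read. Single conc 25 uM in duplicate, then concentration series for actives. Activity = signal loss relative to DMSO negative control.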

[14] = biological target: PGR (gene 5241) (UniProt P06401); assay: TOX21_PR_BLA_Followup_Antagonist_ratio: Tox21 HEK293 Progesterone Receptor (PR) Antagonism Beta-lactamase Follow-Up Assay, Ratio (AID 2283934)
Chain of PGR (gene 5241) (P06401 whole entry, looked up): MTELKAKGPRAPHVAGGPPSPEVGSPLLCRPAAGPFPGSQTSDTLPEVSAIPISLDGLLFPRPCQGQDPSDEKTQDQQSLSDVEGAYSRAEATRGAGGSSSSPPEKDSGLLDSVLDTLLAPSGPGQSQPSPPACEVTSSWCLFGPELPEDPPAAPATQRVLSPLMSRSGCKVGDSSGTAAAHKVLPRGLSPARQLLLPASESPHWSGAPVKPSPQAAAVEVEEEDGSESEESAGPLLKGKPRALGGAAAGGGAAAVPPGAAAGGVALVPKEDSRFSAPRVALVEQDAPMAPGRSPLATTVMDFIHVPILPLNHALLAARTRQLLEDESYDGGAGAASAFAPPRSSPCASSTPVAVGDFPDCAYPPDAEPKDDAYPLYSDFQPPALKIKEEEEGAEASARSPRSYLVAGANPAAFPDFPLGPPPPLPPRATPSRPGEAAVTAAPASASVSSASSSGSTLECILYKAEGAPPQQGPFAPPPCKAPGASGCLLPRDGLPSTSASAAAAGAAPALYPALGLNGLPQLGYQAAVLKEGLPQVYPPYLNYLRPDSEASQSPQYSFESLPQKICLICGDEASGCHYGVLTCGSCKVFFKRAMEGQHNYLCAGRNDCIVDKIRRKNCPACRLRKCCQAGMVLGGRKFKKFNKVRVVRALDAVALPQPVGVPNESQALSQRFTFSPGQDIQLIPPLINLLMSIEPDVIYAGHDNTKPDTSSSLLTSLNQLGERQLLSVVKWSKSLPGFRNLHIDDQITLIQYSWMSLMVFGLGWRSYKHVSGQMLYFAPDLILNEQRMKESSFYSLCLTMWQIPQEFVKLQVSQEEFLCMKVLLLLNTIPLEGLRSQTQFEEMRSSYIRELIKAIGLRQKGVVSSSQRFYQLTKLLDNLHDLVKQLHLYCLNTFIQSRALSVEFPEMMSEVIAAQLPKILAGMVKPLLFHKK
Summary of the method: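 HEK293T PR-UAS-bla, 2% CS-FBS; 6 hr plating, then cpd + R5020 (1 nM final), 16 hr 37C/5% CO2. B/G FRET substrate 2 h RT. Ratio ch2/ch1 vs DMSO; CellTiter-Glo viability multiplexed, autofluorescence checked.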

[15] = biological target: PGR (gene 5241) (UniProt P06401); assay: TOX21_PR_LUC_Followup_Antagonist: Tox21 HEK293 Progesterone Receptor (PR) Antagonism Luciferase Follow-Up Assay (AID 2283938);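 further: curve fitted upward as signal gain over DMSO baseline despite antagonist label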
Summary of the method: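 Cells are grown 5 days in charcoal-stripped-FBS assay medium, plated, left 5 h, then dosed with compound and incubated 16 h. ONE-Glo reagent is added and luminescence read after 30 min.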

[16] = biological target: Nucleoli Translocation, AR (gene 367) (UniProt P10275); assay: UPITT_HCI_U2OS_AR_TIF2_Nucleoli_Agonist: University of Pittsburgh U2OS Androgen Receptor-Transcriptional Intermediary Factor 2 (AR-TIF2) Agonism High Content Imaging Assay for Nucleoli Translocation (AID 2283998)
Chain of Nucleoli Translocation, AR (gene 367) (P10275 whole entry, looked up): as the sequence (P10275 whole entry, looked up, the tested form may be a part) above
Summary of the method: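 Readout is red (AR-RFP) fluorescence localized to nucleoli, measured by high-content imaging and analysed for increase relative to DMSO. Compound series spanned 0.195 to 50 uM final in 0.5% DMSO.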

## CC(C)CCCCCCCOP(=O)(Oc1ccccc1)Oc1ccccc1
[1]
  AC50: 12.2 µM (active)
[2]
  outcome: inactive
[3]
  outcome: inactive

## O=S(=O)(c1ccccc1)c1ccccc1
[1]
  AC50: 19.9 µM (active)

## CC(=O)/C=C/c1ccccc1
[4]
  AC50: 19.9 µM (active)

## Cc1ccc(OP(=O)(Oc2ccc(C)cc2)Oc2ccc(C)cc2)cc1 (tested in a mixture with another compound)
[2]
  outcome: inactive
[3]
  outcome: inactive

## CC(C)c1ccc(O)cc1
[5]
  outcome: inactive

## CC(C)(C)C(O)C(Oc1ccc(-c2ccccc2)cc1)n1cncn1 (stereo not given)
[1]
  AC50: 18 µM (active)
[4]
  AC50: 25 µM (active)

## O=C=Nc1ccccc1
[6]
  outcome: inactive

## C=CC(=O)OCC(CC)CCCC (stereo not given)
[6]
  outcome: inactive
[5]
  outcome: inactive

## COc1cc(OC)nc(Oc2cccc(Oc3nc(OC)cc(OC)n3)c2C(=O)O)n1
[7]
  outcome: inactive
[8]
  outcome: inactive
[9]
  outcome: inactive
[6]
  outcome: inactive
[10]
  outcome: inactive

## O=C1C=CC(=O)C=C1
[11]
  AC50: 28.9 µM (active)
[3]
  AC50: 50 µM (active)

## Nc1ccccc1
[9]
  outcome: inactive
[6]
  outcome: inactive

## CC1OC(C)OC(C)O1 (stereo not given)
[11]
  outcome: inactive

## O=P(O)(Oc1ccccc1)Oc1ccccc1
[12]
  outcome: inactive
[5]
  outcome: inactive

## CCOP(=O)(OCC)OCC
[13]
  AC50: 5.9 µM (active)

## CN(C)CCC#N
[13]
  AC50: 9.19 µM (active)

## C[C@]12CCC(=O)C(O)=C1CC[C@@H]1[C@@H]2CC[C@]2(C)C(=O)CC[C@@H]12
[14]
  AC50: 11.3 µM (active)
[15]
  outcome: inactive

## CC1CCCC1.[C-]#[O+].[C-]#[O+].[C-]#[O+].[Mn]
[2]
  outcome: inactive
[3]
  AC50: 50 µM (active)

## Nc1ccc(-c2ccc(N)c(N)c2)cc1N
[11]
  AC50: 5.41 µM (active)

## O=[N+]([O-])c1ccc(Cl)cc1
[4]
  outcome: inactive

## CC(C)CCCCCCCOC(=O)c1ccccc1C(=O)OCCCCCCCC(C)C
[13]
  AC50: 10.9 µM (active)

## CC(=O)c1cc2c(cc1C)C(C)(C)C(C)CC2(C)C (stereo not given)
[12]
  outcome: inactive
[14]
  AC50: 5.67 µM (active)
[5]
  outcome: inactive

## CCCCCCCCCCCCCCCC[N+](C)(C)C
[9]
  AC50: 19.9 µM (active)
[12]
  outcome: inactive

## CN(C)N
[16]
  outcome: inactive
[10]
  outcome: inactive

## C[C@]12CC[C@H]3[C@@H](CC[C@@]45O[C@@H]4C(O)=C(C#N)C[C@]35C)[C@@H]1CC[C@@H]2O
[14]
  outcome: inactive
[15]
  outcome: inactive

## Cc1ccc(C)c2ccccc12
[16]
  outcome: inactive
[10]
  outcome: inactive
